Screening results (PubChem)
A selection: hits, their analogues and other compounds. The true share with any hit is near 10%.
G9a block – qHTS Assay for Inhibitors of Histone Lysine Methyltransferase G9a | Histone-lysine N-methyltransferase EHMT2 (Homo sapiens), Q96KQ7 | G9a H3K9 monomethylation, AlphaScreen, 2 h | Potency, µM (highest dose often 102 µM), without a hit: at the top dose activity, negative = inhibition, usual class: inhibitors | hit rate 8.8% among 350,000 | AID 504332, 2011; further: potency means the concentration at half of the fitted maximal effect; nearly all actives have a fitted effect of over 75% in size
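Chemiluminescent proximity detection of H3K9 monomethylation, read after 10 min bead incubation in the dark. Reaction: 20 nM G9a, 500 nM biotin-H3K9 peptide, 20 uM SAM cofactor, 2 h, room temperature, following 15 min enzyme-compound preincubation.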
CCT modulator – High-Throughput Screening for Modulators of Cytosolic Chaperonin Activity; activity change, % (no concentration beside the values), hits read low; purified chaperonin ATPase assay, HTRF ADP detection, 30 min; hit rate 0.3% among 360,000; in the data active means activity change below about -30%
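Nucleotide hydrolysis assay: TRiC at 20–40 nM final (set by batch activity) with 10 uM ATP, 30 min at 37 °C, in presence of 76 uM compound. Detection by competitive ADP HTRF, 30 min ambient.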
PLK1 PBD block – qHTS for Inhibitors of PLK1-PDB (polo-like kinase 1 - polo-box domain): Primary Screen; AID 720504, 2013; Plk1 PBD binding of FITC phosphopeptide, fluorescence polarization; hit rate 2.8% among 360,000; Serine/threonine-protein kinase PLK1 (Homo sapiens), P53350; Potency, µM, without a hit: max response, negative = inhibition, most hits filed as inhibitors; further: potency means the concentration at half of the fitted maximal effect; series mostly up to about 57 µM; nearly all actives have a fitted effect of over 65% in size
Target sequence (P53350 whole entry, looked up, the tested form may be a part): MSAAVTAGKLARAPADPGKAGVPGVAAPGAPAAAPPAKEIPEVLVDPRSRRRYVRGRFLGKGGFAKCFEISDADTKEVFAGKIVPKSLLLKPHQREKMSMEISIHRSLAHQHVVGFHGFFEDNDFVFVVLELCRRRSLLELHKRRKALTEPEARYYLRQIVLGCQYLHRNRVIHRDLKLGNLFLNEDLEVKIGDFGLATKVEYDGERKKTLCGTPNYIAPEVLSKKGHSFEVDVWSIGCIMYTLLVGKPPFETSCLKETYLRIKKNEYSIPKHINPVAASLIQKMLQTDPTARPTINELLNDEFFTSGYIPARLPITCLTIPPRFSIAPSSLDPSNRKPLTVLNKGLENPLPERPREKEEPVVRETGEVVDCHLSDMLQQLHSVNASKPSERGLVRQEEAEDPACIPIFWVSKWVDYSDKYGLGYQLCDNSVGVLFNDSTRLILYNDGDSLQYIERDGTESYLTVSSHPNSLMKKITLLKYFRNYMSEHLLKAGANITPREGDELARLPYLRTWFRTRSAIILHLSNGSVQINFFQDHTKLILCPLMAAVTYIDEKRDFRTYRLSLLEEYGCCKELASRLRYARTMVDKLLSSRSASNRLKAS
VDR inh – Inhibitors of the vitamin D receptor (VDR): qHTS; VDR-SRC2-3 peptide fluorescence polarization, 2 h; Potency, µM, without a hit: max response, negative = inhibition, usual class: inhibitors; hit rate 0.93% among 400,000; AID 504847, 2011; further: potency means the concentration at half of the fitted maximal effect
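Fluorescence polarization assay measuring small-molecule disruption of VDR binding to the coregulator peptide SRC2-3. Compounds were pin-transferred (23 nl) into the reagent mix and incubated 2 h at room temperature before reading.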
Sfp PPTase inh – qHTS Assay for Inhibitors of Bacillus subtilis Sfp phosphopantetheinyl transferase (PPTase). Biochemical Sfp PPTase activity, qHTS. Potency, µM, without a hit: largest response in the series, negative = inhibition, actives largely listed as inhibitors. hit rate 3.5% among 310,000. AID 1490, 2009;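 further: the enzyme is Sfp with the accession as filed and its product quenches rhodamine fluorescence; potency means the concentration at half of the fitted maximal effect; 0% = enzyme reaction without inhibitor and -100% = no enzyme wells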
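Compounds were incubated with enzyme (final 15 nM) for 15 min at room temperature before substrate addition started the reaction. Fluorescence at 525 nm excitation, 598 nm emission was recorded immediately and after 30 minutes.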
Mm-Cpn inhibitor – Inhibitors of TCP-1 ring complex (TRiC) of Methanococcus maripaludis (MmCpn): qHTS | hit rate 0.031% among 330,000 | AID 504842, 2011 | purified Mm-Cpn ATPase, ADP Transcreener TR-FRET | Potency, µM (titrated, usually from 76.9 µM), without a hit: at the highest dose activity, negative = inhibition, most hits filed as inhibitors; further: potency means the concentration at half of the fitted maximal effect; nearly all actives have a fitted effect of over 80% in size
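Measured: ADP formation by purified Mm-CPN. Conditions: 25 nM protein, 10 uM ATP, Tris pH 7.4 with Mg2+, K+ and DTT, 37°C for 30 min. Detection: Transcreener HTRF after 30 min at room temperature.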
* = called active by the depositor; u = inconclusive; x = not tested or not shown; ! = a repeat was not active; [ ] = dose if it differs, or a comment. Unless noted, the call rests on the fitted dose curve; in most records, active means well fitted curve in the direction sought with a large enough effect; inconclusive means small, poorly fitted or top-dose-only effect, or another doubt; inactive means no such curve, though single readings can be large; an effect the other way counts as inactive or inconclusive. Unless noted, on the % scale 0 is the no-effect control and ±100 the full control effect.

SMILES | G9a block | CCT modulator | PLK1 PBD block | VDR inh | Sfp PPTase inh | Mm-Cpn inhibitor
Cc1nc2n(n1)C(c1ccccc1)C1=C(CC(c3ccco3)CC1=O)N2 (stereo unspecified) | 44.7µM* | -3.8 | -5.4% | -20.8% | -14.5% | -2.4%
Fc1ccccc1CSc1ccc(-c2ccco2)nn1 | 39.8µM* | -2.2 | u | -13.1% | 56.2µM* | u
COc1ccc(-c2nc3ccc(C(=O)NCCCN4CCOCC4)cc3nc2-c2ccc(OC)cc2)cc1 | -14.6% | -3.7 | -9.5% | -23.8% | 56.2µM* | -2.1%
CCC/C=C1\CCCOC(C(=O)NCc2ccccc2)(C(F)(F)F)C1 (stereo unspecified) | x | x | x | -4.2% | -1.9% | x
CCOc1ccc(CN2CCc3nc(Nc4ccc5c(c4)OCCO5)ncc3C2)cc1 | -0.4%[59 µM] | x | x | 3.9% | x | x
CCN(CC)c1ccc(NC(=O)CN2CCN(CC(=O)Nc3ccccc3OC)CC2)cc1 | 44.7µM* | 0.7 | -4.8% | -12.1% | 12.9% | -2.3%
CCCC(=O)Nc1cc(-c2nc3cccnc3s2)ccc1C | u | x | x | 10.7% | x | x
CCc1cc2c(nc1CC)CCN(CC/C(C)=N/OCC[C@@H]1C=C[C@H](OC(C)=O)[C@H](COC(C)=O)O1)C2 | x | x | x | x | -5.6% | x
COc1cc2cccc(OC)c(=O)c2c(OC)c1OC | 50.1µM* | -1.7 | -3.8% | -7.5% | u | 1.4%
COc1ccc(-c2nnc(NC(=O)c3ccc(S(=O)(=O)N4CCCc5ccccc54)cc3)o2)cc1 | 22.2%[2.33 µM] | -0.8 | 31.6µM* | -8.0% | 12.2% | -1.0%
COc1ccc(NC(C)=O)cc1NC(C)C(=O)Nc1cccc2ccccc12 (stereo unspecified) | 50.1µM* | -2.4 | -1.6% | -0.6% | -2.1% | -1.2%
Cc1nc(-c2ccc(S(=O)(=O)Nc3ccc(OC(F)(F)F)cc3)cc2)co1 | -1.6%[59 µM] | x | x | 12.7% | x | x
COc1ccc(NC(=O)COC(=O)Cn2nnc3ccccc32)cc1 | 18.9% | -0.9 | -2.9% | 5.7% | -0.4% | -1.7%
O=C(O)/C=C/c1ccc2noc(-c3ccccc3)c2c1 | x | -0.3 | -12.3% | -11.0% | 50.1µM* | -2.2%
CCOC(=O)N1CCN(CCC(=O)c2ccc(OC)cc2)CC1 | 10µM* | 1.6 | -20.3% | u | -2.3% | 0.3%
O=C(NCCSc1ccccc1)c1ccccc1 | -3.0%[12.7 µM] | -5.5 | -11.3% | -0.7% | 5.3% | 0.8%
O=C1OC(c2ccccc2)=C/C1=C/c1cccs1 | 12.6µM* | -1.7 | 2.0% | 2.2% | 50.1µM* | -1.6%
CCCc1cc(=O)[nH]c(SCC(=O)c2cc(C)n(C)c2C)n1 | 50.1µM* | -3.6 | -9.1% | -4.3% | 6.6% | 1.0%
COc1ccc(CNC(=O)c2ccc(CS(=O)(=O)c3ccccc3OC)o2)cc1 | 6.3%[59 µM] | x | x | 14.0% | x | x
CCOc1ccccc1-n1nnnc1SCC(=O)NC(=O)NCc1ccco1 | 79.4µM* | -0.3 | -5.3% | 17.5% | -17.4% | -0.3%
O=C(Cn1c(=O)n(Cc2ccco2)c(=O)c2c3c(sc21)CCCCC3)c1ccccc1 | -2.8%[59 µM] | -1.9 | -19.6% | -5.4% | 56.2µM* | 0.2%
COc1ccc(C(=O)Nc2cc3c(cc2C(=O)O)OCCCO3)c(OC)c1 | 18.4%[59 µM] | 2.7 | 1.5% | 6.3% | 15.5% | 3.5%
COc1ccc(N2C(=O)CS(=O)(=O)C23C(=O)N(Cc2ccc(F)cc2)c2ccc(C)cc23)cc1 (stereo unspecified) | -26.6%[59 µM] | x | x | 17.7% | x | x
Cc1ccc2oc(=O)c(/C=C(\O)c3ccco3)nc2c1 | x | 0.3 | 2.5% | 4.4% | u | 0.9%
COc1cccc(CS(=O)(=O)c2ccccc2)c1 | x | x | x | 2.6% | 7.0% | x
SMILES | G9a block | CCT modulator | PLK1 PBD block | VDR inh | Sfp PPTase inh | Mm-Cpn inhibitor
Cc1ccc(NS(=O)(=O)c2cccc3nsnc23)cc1[N+](=O)[O-] | 39.8µM* | -0.3 | -18.5% | 6.5% | -7.5% | 2.2%
CC/C(=N/Nc1ccccc1Cl)c1cnnc(-c2ccccc2)n1 | u | -1.4 | -6.8% | 0.7% | 10.5% | 0.6%
CCOC(=O)N1CCN(CCC(=O)Nc2ccc(C)cc2)CC1 | 13.1%[59 µM] | 1.0 | -0.6% | -0.2% | 13.1% | -0.3%
COc1cccc(C(=O)Nc2c(C(=O)c3ccc(F)cc3)oc3ccccc23)c1 | 4.8%[59 µM] | x | x | -8.4% | x | x
Cc1cccc(NC2=CC(c3cccc(Br)c3)N(c3cccc(C)c3)C2=O)c1 (stereo unspecified) | -44.2%[59 µM] | x | x | u | x | x
CCN=C1S/C(=C\c2ccc(Sc3ccc(Cl)cc3)o2)C(=O)N1CC | 148.3% | 1.4 | -15.5% | 2.6% | 1.0% | -1.4%
COc1ccc(CNc2ncnc3ccc(-c4c(C)noc4C)cc23)cc1 | x | x | x | x | -18.8% | x
COc1cccc(C(=O)NC(=O)Nc2ccc(-n3nc(C(F)(F)F)cc3C(F)(F)F)cc2)c1 | -30.7%[59 µM] | x | x | -1.6% | x | x
O=C(C1CCCO1)N1CCN(Cc2c(O)ccc3ccccc23)CC1 (stereo unspecified) | 1.41µM* | 0.3 | 11.9µM* | 50.1µM* | -22.0% | -0.3%
CCOC(=O)c1c(-c2ccc(-c3ccccc3)cc2)csc1NC(=O)CNCCN(C)C | 50.1µM* | 0.2 | u | 2.6% | 39.8µM* | 0.9%
Cc1nnc(NC(=O)C(=O)c2cc(C)n(-c3ccc(C)c(C)c3)c2C)s1 | -5.8%[59 µM] | x | x | 0.1% | x | x
Cc1cc(/C=C/c2ccc3cc(N(C)C)ccc3[n+]2C)c(C)n1-c1ccccc1 | x | x | x | x | -27.3% | x
O=C(NC1CC1)C1=NOC(CNc2ncc(C(F)(F)F)cc2Cl)C1 (stereo unspecified) | 1.6% | -0.8 | -4.9% | -12.7% | 13.4% | 2.3%
CC(C)NC(=O)C1COc2ccccc2O1 (stereo unspecified) | u | -1.3 | -11.8% | -21.9% | 3.1% | 2.3%
NC12CC3CC(CC(C3)C1)C2 | 1.78µM*! | 0.6 | -0.5% | -8.7% | 31.0% | 0.7%
Cn1c(=O)n(Cc2ccccc2Cl)c2ccccc21 | 33.1% | -0.1 | 16.8µM* | u | u | 3.1%
COc1cccc(C2C3=C(Nc4[nH]n(-c5ccccc5)c(=O)c42)c2ccccc2C3=O)c1 (stereo unspecified) | 10µM* | x | x | x | -21.3% | -0.2%
O=C(CCC(=O)N1CC2CCCN2c2ccccc21)NCc1ccccc1F (stereo unspecified) | -25.8%[59 µM] | x | x | 21.2% | x | x
O=S(=O)(c1ccc(Oc2ccc3c(c2)OCO3)c(S(=O)(=O)N2CCOCC2)c1)N1CCOCC1 | x | x | x | -5.2% | x | x
N#CC1=C(N)OC(c2ccccc2)=C(C#N)C1c1ccc2c(c1)OCO2 (stereo unspecified) | u | -0.9 | 11.9µM* | 2.8% | 10.9% | 0.1%
CC1Cc2cc(S(=O)(=O)NCc3ccc(N(C)C)cc3)ccc2N1C(=O)C1CCC1 (stereo unspecified) | 11.2µM* | x | x | -5.2% | x | x
O=C1OC(c2ccc(Cl)cc2)=C/C1=C/c1cccnc1 | 56.2µM* | -0.5 | 0.0% | -22.3% | -0.8% | 0.5%
